Consider 30 compounds from PubChem BioAssay (NCATS).

Each structure is given as a SMILES string. Records with an inconclusive call do not appear. A call without a number means that no potency is given here. Active and inactive are the calls of the source. Calls come from the whole dose curve; as a rule, active = well fitted curve in the direction sought with a large enough effect; inconclusive = small, poorly fitted or top-dose-only effect, or another doubt; inactive = no such curve, though single readings can be large; an effect the other way counts as inactive or inconclusive.

Test system in one assay: not listed separately
The assay is described as follows: MultiTox-Fluor Cytotoxicity Assay - LYMP1-001 - Live Cells (AID 947). To be noted: LYMP1-001 lymphoblastoid cells, live-cell protease fluorescence viability; series mostly up to 92.2 µM.
For `N[C@@H](Cc1ccc(N(CCCl)CCCl)cc1)C(=O)O`, the outcome was inactive. Still for that read-out and setting: the entry for `CNCC(O)c1ccc(O)cc1` (stereo not given) is “inactive”.

`OCCOc1ccccc1`: the result was inactive. As for `Oc1ccccc1-c1ccccc1`, the result was inactive. On the same count and under the same terms, the entry for `CCOP(=S)(OCC)Oc1cc(C)nc(C(C)C)n1` is “inactive”. Same read-out and setting: the entry for `NCC(O)c1ccc(O)cc1` (stereo not given) is “inactive”.

For the compound `c1ccc2c(c1)Nc1ccccc1S2`, the compound was called inactive.

With `Oc1ccc(Cl)cc1Cc1ccccc1`, the call was inactive.

Test system in the next assay: not listed separately
The assay is described as follows: Cell Viability - LYMP1-002 - Assay at 16 hr (AID 948). The settings on record: LYMP1-002 lymphoblastoid cell viability; series mostly up to 92.2 µM. The method, boiled down: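 ATP luminescence (CellTiter-Glo) was measured after 16 hr compound exposure at 37 C of 2500 lymphoblastoid LYMP1-002 cells per well. Concentration-response curves were fitted with the Hill equation to give AC50.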
Turning to `N[C@@H](Cc1ccc(N(CCCl)CCCl)cc1)C(=O)O`, the compound was called inactive. Still for that read-out and setting: the value for `C[C@]12C/C(=C/O)C(=O)C[C@@H]1CC[C@@H]1[C@@H]2CC[C@@]2(C)[C@H]1CC[C@]2(C)O` was “inactive”; that for `CCCC(C)(COC(N)=O)COC(=O)NC(C)C` (stereo not given) was “inactive”; that for `CNCC(O)c1ccc(O)cc1` (stereo not given) was “inactive”. Still for that read-out and setting: the entry for `OCCOc1ccccc1` is “inactive”; for `Clc1ccc(COC(Cn2ccnc2)c2ccc(Cl)cc2Cl)cc1` (stereo not given) it is “inactive”; for `Oc1ccccc1-c1ccccc1` it is “inactive”.

On to `CCOP(=S)(OCC)Oc1cc(C)nc(C(C)C)n1`, for which the compound was classed as inactive. The same measure, in the same setting: the value for `NCC(O)c1ccc(O)cc1` (stereo not given) was “inactive”; that for `c1ccc2c(c1)Nc1ccccc1S2` was “inactive”; that for `Oc1ccc(Cl)cc1Cc1ccccc1` was “inactive”.

Test system in a further assay: not listed separately
The assay is described as follows: MultiTox-Fluor Cytotoxicity Assay - LYMP1-002 - Live Cells (AID 955). Note: potency is the fitted concentration of half-maximal effect. The settings on record: LYMP1-002 lymphoblastoid live-cell protease fluorescence viability; series mostly up to 46.1 µM. The method, boiled down:
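Human lymphoblastoid LYMP1-002 cells, 2500/well in complete medium, rested 5 hr at 37 C, then exposed to compounds for 16 hr at 37 C. Live-cell protease cleavage of GF-AFC read by fluorescence (Ex/Em 405/510) after 60 min at room temperature; AC50 from Hill fits.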
In the case of `N[C@@H](Cc1ccc(N(CCCl)CCCl)cc1)C(=O)O`, the Potency result is “inactive”. Take `CCCC(C)(COC(N)=O)COC(=O)NC(C)C` (stereo not given): the Potency entry was “inactive”. The same measure, in the same setting: the entry for `CNCC(O)c1ccc(O)cc1` (stereo not given) is “inactive”; for `OCCOc1ccccc1` it is “inactive”.

On to `Clc1ccc(COC(Cn2ccnc2)c2ccc(Cl)cc2Cl)cc1` (stereo not given), for which the Potency entry is “inactive”.

Take `Oc1ccccc1-c1ccccc1`: the Potency result is “inactive”.

On to `CCOP(=S)(OCC)Oc1cc(C)nc(C(C)C)n1`, for which the Potency entry is “inactive”. On the same count and under the same terms, the entry for `Oc1cccc2cccnc12` is “inactive”.

Take `NCC(O)c1ccc(O)cc1` (stereo not given): the Potency entry was “inactive”. For the compound `c1ccc2c(c1)Nc1ccccc1S2`, the Potency entry is “inactive”. Take `Oc1ccc(Cl)cc1Cc1ccccc1`: the Potency entry was “inactive”. The same measure, in the same setting: the value for `CC(=O)Oc1ccccc1C(=O)Nc1ncc([N+](=O)[O-])s1` was 25.1 µM (active).

The next assay deals with Alpha-galactosidase (Coffea arabica) (UniProt Q42656). The assay is described as follows: Counterscreen for Glucocerebrosidase Inhibitors: qHTS Assay for Coffee Bean alpha-Galactosidase at pH 4.5 (AID 957). To be noted: purified coffee bean alpha-galactosidase, fluorogenic substrate; series mostly up to 76.9 µM. The method, boiled down: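 Green coffee bean enzyme (2 nM final) was incubated with compounds (0.7 nM to 77 uM) and 4-methylumbelliferyl alpha-D-galactopyranoside (80 uM final) in 50 mM citric acid, 0.005% Tween-20, pH 4.5, 20 min at room temperature; AC50 from Hill fits.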
Sequence of Alpha-galactosidase (Coffea arabica) (Q42656 whole entry, looked up): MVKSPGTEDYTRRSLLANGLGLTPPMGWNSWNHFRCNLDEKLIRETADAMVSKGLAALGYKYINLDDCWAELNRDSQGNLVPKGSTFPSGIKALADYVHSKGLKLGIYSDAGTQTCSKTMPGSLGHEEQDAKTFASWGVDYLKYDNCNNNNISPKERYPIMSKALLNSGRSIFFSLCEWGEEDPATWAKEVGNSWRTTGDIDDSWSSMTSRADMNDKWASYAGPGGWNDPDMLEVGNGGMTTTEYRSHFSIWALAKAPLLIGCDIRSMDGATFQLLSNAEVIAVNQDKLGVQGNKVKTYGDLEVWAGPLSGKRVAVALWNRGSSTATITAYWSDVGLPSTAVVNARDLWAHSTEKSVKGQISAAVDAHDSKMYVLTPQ
On to `CN(C)CCCN1c2ccccc2CCc2ccc(Cl)cc21`, for which the call was inactive. In the case of `CN(C)C(=O)C(CCN1CCC(O)(c2ccc(Cl)cc2)CC1)(c1ccccc1)c1ccccc1`, the compound was called inactive. Take `CC(C)OC(=O)C(C)(C)Oc1ccc(C(=O)c2ccc(Cl)cc2)cc1`: the compound was called inactive. Still for that read-out and setting: the value for `CCCC(C)(COC(N)=O)COC(=O)NC(C)C` (stereo not given) was “inactive”; that for `Clc1ccc2c(c1)C(N1CCNCC1)=Nc1ccccc1O2` was “inactive”. Same read-out and setting: the entry for `CCC1(c2ccccc2)C(=O)NCNC1=O` is “inactive”. On the same count and under the same terms, the value for `CCN(CC)CCNC(=O)c1cc(Cl)c(N)cc1OC` was “inactive”; that for `CNCC(O)c1ccc(O)cc1` (stereo not given) was “inactive”. Turning to `O=c1[nH]c2ccccc2n1CCCN1CCC(n2c(=O)[nH]c3cc(Cl)ccc32)CC1`, the call was inactive.

Turning to `CC(=O)Nc1nnc(S(N)(=O)=O)s1`, the outcome was inactive.

Turning to `CN(C)CC/C=C1\c2ccccc2COc2ccccc21`, the outcome was inactive. As for `CC(C)NCC(O)COc1cccc2[nH]ccc12` (stereo not given), the compound was called inactive. Same read-out and setting: the value for `Nc1nc2c(ncn2COCCO)c(=O)[nH]1` was “inactive”; that for `O=C(c1ccc(OCCN2CCCCC2)cc1)c1c(-c2ccc(O)cc2)sc2cc(O)ccc12` was “inactive”. The same measure, in the same setting: the entry for `CN1CCC[C@@H]1CCO[C@](C)(c1ccccc1)c1ccc(Cl)cc1` is “inactive”; for `CN1CCN(C2=Nc3ccccc3Oc3ccc(Cl)cc32)CC1` it is “inactive”.

Take `CC(C)C(=O)Nc1ccc([N+](=O)[O-])c(C(F)(F)F)c1`: the result was inactive. The same measure, in the same setting: the value for `Nc1nnc(-c2cccc(Cl)c2Cl)c(N)n1` was “inactive”. For the compound `CN/C(=C\[N+](=O)[O-])NCCSCc1ccc(CN(C)C)o1`, the outcome was inactive.
